Data taken from PubChem BioAssay (NCATS).
Inconclusive results are not listed. Active and inactive are the calls of the source. Calls come from the whole dose curve; as a rule, active = well fitted inhibition curve with a large enough effect; inconclusive = small, poorly fitted or top-dose-only effect; inactive = flat fitted curve, though single readings scatter.

Tests used:
Assay in all cases: qHTS profiling for inhibitors of Plasmodium falciparum proliferation (AID 504749);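 note: 0% = DMSO vehicle and full inhibition = artemisinin control; nearly all actives have a fitted effect of over 60% in size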
Conditions in all cases: P. falciparum in erythrocytes, SYBR Green DNA, 72 h; series mostly up to 28.7 µM
CP315 = test system: CP315
In short: (§1)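 Readout was DNA-dye fluorescence from lysed cultures, ex 485/em 535 nm. Parasitized red cells had grown 72 h with compound; data scaled between 0.29 uM artemisinin and DMSO wells and corrected using vehicle-only plates.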

CP325 = test system: CP325
In short: as §1

CP329 = test system: CP329
In short: as §1

CP335 = test system: CP335
In short: as §1

DFO2036 = test system: DFO2036
In short: as §1

DIV14 = test system: DIV14
In short: as §1

DIV17 = test system: DIV17
In short: as §1

DIV30 = test system: DIV30
In short: as §1

Dd2 = test system: Dd2
In short: as §1

ECU = test system: ECU
In short: as §1

O=C1c2ccccc2C(=O)C1C(=O)C(c1ccccc1)c1ccccc1
inactive: Potency (CP315) | Potency (CP325) | Potency (CP329) | Potency (CP335) | Potency (DFO2036) | Potency (DIV14) | Potency (DIV17) | Potency (DIV30) | Potency (Dd2) | Potency (ECU)

CNC(C)(C)Cc1ccccc1
inactive: Potency (CP315) | Potency (CP325) | Potency (CP329) | Potency (CP335) | Potency (DFO2036) | Potency (DIV14) | Potency (DIV17) | Potency (DIV30) | Potency (Dd2) | Potency (ECU)

NC(=O)CS(=O)C(c1ccccc1)c1ccccc1 (stereo not given)
inactive: Potency (CP315) | Potency (CP325) | Potency (CP329) | Potency (CP335) | Potency (DFO2036) | Potency (DIV14) | Potency (DIV17) | Potency (DIV30) | Potency (Dd2) | Potency (ECU)

CCC1(CC)C(=O)C=CNC1=O
inactive: Potency (CP315) | Potency (CP325) | Potency (CP329) | Potency (CP335) | Potency (DFO2036) | Potency (DIV14) | Potency (DIV17) | Potency (DIV30) | Potency (Dd2) | Potency (ECU)

CN1C(=O)CCS(=O)(=O)C1c1ccc(Cl)cc1 (stereo not given)
inactive: Potency (CP315) | Potency (CP325) | Potency (CP329) | Potency (CP335) | Potency (DFO2036) | Potency (DIV14) | Potency (DIV17) | Potency (DIV30) | Potency (Dd2) | Potency (ECU)

CCCCC/C=C\C/C=C\C/C=C\C/C=C\CCCC(=O)NCC(=O)O
inactive: activity, negative = inhibition (CP315) -5.37% [at 2.67 µM] | activity, negative = inhibition (CP325) 2.88% [at 2.67 µM] | activity, negative = inhibition (CP329) 5.14% [at 2.67 µM] | activity, negative = inhibition (CP335) 3% [at 2.67 µM] | activity, negative = inhibition (DFO2036) 8.68% [at 2.67 µM] | activity, negative = inhibition (DIV14) 7.6% [at 2.67 µM] | activity, negative = inhibition (DIV17) 1.26% [at 2.67 µM] | activity, negative = inhibition (DIV30) -7.28% [at 2.67 µM] | activity, negative = inhibition (Dd2) 0.222% [at 2.67 µM] | activity, negative = inhibition (ECU) -2.86% [at 2.67 µM]

COP(=S)(OC)SCN1C(=O)c2ccccc2C1=O
inactive: Potency (CP315) | Potency (CP325) | Potency (CP329) | Potency (CP335) | Potency (DFO2036) | Potency (DIV14) | Potency (DIV17) | Potency (DIV30) | Potency (Dd2) | Potency (ECU)

COc1c2c(cc3c1OCO3)CCN(C)C2
inactive: Potency (CP315) | Potency (CP325) | Potency (CP329) | Potency (CP335) | Potency (DFO2036) | Potency (DIV14) | Potency (DIV17) | Potency (DIV30) | Potency (Dd2) | Potency (ECU)

CC(C)=CC1C(C(=O)OCN2C(=O)C3=C(CCCC3)C2=O)C1(C)C (stereo not given)
inactive: Potency (CP315) | Potency (CP325) | Potency (CP329) | Potency (CP335) | Potency (DFO2036) | Potency (DIV14) | Potency (DIV17) | Potency (DIV30) | Potency (Dd2) | Potency (ECU)

CCOC(=O)CC(SP(=S)(OC)OC)C(=O)OCC (stereo not given)
inactive: Potency (CP315) | Potency (CP325) | Potency (CP329) | Potency (CP335) | Potency (DFO2036) | Potency (DIV14) | Potency (DIV17) | Potency (DIV30) | Potency (Dd2) | Potency (ECU)

c1ccc2c(c1)sc1ccccc12
inactive: Potency (CP315) | Potency (CP325) | Potency (CP329) | Potency (CP335) | Potency (DFO2036) | Potency (DIV14) | Potency (DIV17) | Potency (DIV30) | Potency (Dd2) | Potency (ECU)

O=P1(N(CCCl)CCCl)NCCCO1 (stereo not given)
inactive: Potency (CP315) | Potency (CP325) | Potency (CP329) | Potency (CP335) | Potency (DFO2036) | Potency (DIV14) | Potency (DIV17) | Potency (DIV30) | Potency (Dd2) | Potency (ECU)

O=C1Nc2ccc(Cl)cc2C(c2ccccc2Cl)=NC1O (stereo not given)
inactive: Potency (CP315) | Potency (CP325) | Potency (CP329) | Potency (CP335) | Potency (DFO2036) | Potency (DIV14) | Potency (DIV17) | Potency (DIV30) | Potency (Dd2) | Potency (ECU)

CCCC(C)(COC(N)=O)COC(N)=O
inactive: Potency (CP315) | Potency (CP325) | Potency (CP329) | Potency (CP335) | Potency (DFO2036) | Potency (DIV14) | Potency (DIV17) | Potency (DIV30) | Potency (Dd2) | Potency (ECU)

O=c1oc2ccccc2c(O)c1Cc1c(O)c2ccccc2oc1=O
inactive: Potency (CP315) | Potency (CP325) | Potency (CP329) | Potency (CP335) | Potency (DFO2036) | Potency (DIV14) | Potency (DIV17) | Potency (DIV30) | Potency (Dd2) | Potency (ECU)

O=C(O)CCCc1ccc(N(CCCl)CCCl)cc1
inactive: Potency (CP315) | Potency (CP325) | Potency (CP329) | Potency (CP335) | Potency (DFO2036) | Potency (DIV14) | Potency (DIV17) | Potency (DIV30) | Potency (Dd2) | Potency (ECU)

C[C@]12CC[C@@H]3c4ccc(OC(=O)N(CCCl)CCCl)cc4CC[C@H]3[C@@H]1CC[C@@H]2O
inactive: Potency (CP315) | Potency (CP325) | Potency (CP329) | Potency (CP335) | Potency (DFO2036) | Potency (DIV14) | Potency (DIV17) | Potency (DIV30) | Potency (Dd2) | Potency (ECU)

Cc1ncsc1CCCl
inactive: Potency (CP315) | Potency (CP325) | Potency (CP329) | Potency (CP335) | Potency (DFO2036) | Potency (DIV14) | Potency (DIV17) | Potency (DIV30) | Potency (Dd2) | Potency (ECU)

Clc1cccc(SC2CCNCC2)n1
inactive: Potency (CP315) | Potency (CP325) | Potency (CP329) | Potency (CP335) | Potency (DFO2036) | Potency (DIV14) | Potency (DIV17) | Potency (DIV30) | Potency (Dd2) | Potency (ECU)

O=C1OC(c2ccc(O)c(S(=O)(=O)O)c2)(c2ccc(O)c(S(=O)(=O)O)c2)c2c(Br)c(Br)c(Br)c(Br)c21
inactive: Potency (CP315) | Potency (CP325) | Potency (CP329) | Potency (CP335) | Potency (DFO2036) | Potency (DIV14) | Potency (DIV17) | Potency (DIV30) | Potency (Dd2) | Potency (ECU)

Nc1ccccc1C(=O)O
inactive: Potency (CP315) | Potency (CP325) | Potency (CP329) | Potency (CP335) | Potency (DFO2036) | Potency (DIV14) | Potency (DIV17) | Potency (DIV30) | Potency (Dd2) | Potency (ECU)

CCCCCCC(=O)CCCCCC/C=C/C[C@@H](O)[C@H](O)[C@@](N)(CO)C(=O)O
inactive: Potency (CP315) | Potency (CP325) | Potency (CP329) | Potency (CP335) | Potency (DFO2036) | Potency (DIV14) | Potency (DIV17) | Potency (DIV30) | Potency (Dd2) | Potency (ECU)

O=C1Nc2ccc(Cl)cc2C(c2ccccc2)=NC1O (stereo not given)
inactive: Potency (CP315) | Potency (CP325) | Potency (CP329) | Potency (CP335) | Potency (DFO2036) | Potency (DIV14) | Potency (DIV17) | Potency (DIV30) | Potency (Dd2) | Potency (ECU)

CN1C(=O)COc2c(C(=O)NC3CN4CCC3CC4)cc(Cl)cc21 (stereo not given)
inactive: Potency (CP315) | Potency (CP325) | Potency (CP329) | Potency (CP335) | Potency (DFO2036) | Potency (DIV14) | Potency (DIV17) | Potency (DIV30) | Potency (Dd2) | Potency (ECU)

Clc1ccc2c(c1)C(c1ccccc1)=NCc1nncn1-2
inactive: Potency (CP315) | Potency (CP325) | Potency (CP329) | Potency (CP335) | Potency (DFO2036) | Potency (DIV14) | Potency (DIV17) | Potency (DIV30) | Potency (Dd2) | Potency (ECU)

O=C(Nc1ccc(Br)cc1)c1cc(Br)cc(Br)c1O
inactive: Potency (CP315) | Potency (CP325) | Potency (CP329) | Potency (CP335) | Potency (DFO2036) | Potency (DIV14) | Potency (DIV17) | Potency (DIV30) | Potency (Dd2) | Potency (ECU)

CN1C(=O)CC(=O)N(c2ccccc2)c2cc(Cl)ccc21
inactive: Potency (CP315) | Potency (CP325) | Potency (CP329) | Potency (CP335) | Potency (DFO2036) | Potency (DIV14) | Potency (DIV17) | Potency (DIV30) | Potency (Dd2) | Potency (ECU)
